Out of some 190,000 compounds screened, about 810 (0.43%) were called active. The sample holds actives, similar compounds and a random draw of the others, so the mix is not that of the screen. Unmarked numbers belong to inactive results. Rule as the data show it: active = inhibition above about 50%; inactive = the rest.
Each molecule was assayed against Mannose-6-phosphate isomerase (Homo sapiens) (UniProt P34949) (assay: MPI enzyme activity inhibition – biochemical, fluorescence intensity, coupled assay, primary screen (AID 1209;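 also: plate controls were DMSO vehicle for no effect and wells lacking substrate for full effect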)). Settings: purified PMI enzyme, at 20 µM, stronger effect = higher value.
Chain of Mannose-6-phosphate isomerase (Homo sapiens) (P34949 whole entry, looked up): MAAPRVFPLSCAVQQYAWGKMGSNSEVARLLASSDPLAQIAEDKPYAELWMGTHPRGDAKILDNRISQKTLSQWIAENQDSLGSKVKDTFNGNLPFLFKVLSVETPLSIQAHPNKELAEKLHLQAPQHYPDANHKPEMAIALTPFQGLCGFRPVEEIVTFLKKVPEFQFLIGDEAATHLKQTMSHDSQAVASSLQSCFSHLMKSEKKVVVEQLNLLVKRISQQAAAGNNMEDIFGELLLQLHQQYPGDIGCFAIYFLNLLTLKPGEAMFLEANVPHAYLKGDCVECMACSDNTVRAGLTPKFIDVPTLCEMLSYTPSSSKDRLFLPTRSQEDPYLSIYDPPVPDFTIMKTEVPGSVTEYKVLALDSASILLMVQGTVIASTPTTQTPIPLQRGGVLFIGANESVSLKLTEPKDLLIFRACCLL

Row | Compound | inhibition
1 | CCC(C)(C)NC(=O)C(c1cccn1C)N(C(=O)Cn1nnc2ccccc21)c1ccccc1OC (stereo not drawn) | -6.8%
2 | CCC(=O)Nc1ccc(OCc2nc3ccccc3s2)cc1 | 25%
3 | CCOc1ccc(N2C(=O)CCC2=O)cc1 | 6.4%
4 | COC(=O)[C@H](CC(C)C)NC(=O)CCc1nnc(COc2ccccc2)o1 | -1.7%
5 | CCCCn1c(-c2ccco2)n[nH]c1=S | 5.8%
6 | CCCSc1cc(NCCOC(=O)CCC)c([N+](=O)[O-])c2nonc12 | 41.9%
7 | COC(=O)CCC(=O)COc1ccc(OC)cc1C#N | 1.1%
8 | CCCCCNC(=O)c1ccc2c(=O)n(CCOC)c(=O)[nH]c2c1 | -5.7%
9 | COC(=O)c1ccc(-n2c(C)cc(C(=O)COC(=O)CC3Sc4ccccc4NC3=O)c2C)cc1 (stereo not drawn) | 3.1%
10 | O=S(=O)(c1ccc2c(c1)oc1ccccc12)N1CCOCC1 | 9.1%
11 | COc1ccc(S(=O)(=O)N2CCOCC2)cc1NC(=O)CN1CCCCCC1 | -4.3%
12 | O=C(Cc1ccccc1)NCc1ccccn1 | -4.7%
13 | CCN(CC)Cc1c(O)ccc2c(=O)c(-c3ccc4c(c3)OCCO4)coc12 | 5.6%
14 | CCOC(=O)c1c(-c2ccccc2)cn2ccccc12 | 53.7% (active)
15 | COC(=O)[C@@]1(Cc2ccc(OC)cc2)[C@H]2c3cc(C(=O)N4CCCC4)n(Cc4ccc(C)o4)c3C[C@H]2CN1C(=O)c1ccccc1 | 9.2%
16 | CC(C)(C)c1ccc(C(=O)CSc2n[nH]c(=O)[nH]c2=O)cc1 | -4.4%
17 | COc1ccc(NC(=O)CSc2nnc(Cn3cnc4ccccc43)o2)cc1 | 4.8%
18 | Cc1cc(Cl)ccc1N=Cc1c(O)n(C)c(=O)n(C)c1=O | 9.5%
19 | Cn1cnc2ccc([N+](=O)[O-])cc2c1=O | -6%
20 | Cc1ccc2nc(SCC(=O)NC(=O)NCc3ccco3)[nH]c2c1 | 6.4%
21 | Cc1onc(-c2ccccc2Cl)c1C(=O)NC(=S)NCCc1ccccc1 | 11.7%
22 | COc1ccc(-c2c(C)n([O-])c3c([n+]2=O)CCC3)cc1OC | 8%
23 | CCc1ccc(NC(=S)NCc2ccccc2)cc1 | -2.6%
24 | Cc1ccc(-c2nnc3sc(C4COc5ccccc5O4)nn23)cc1 (stereo not drawn) | 3.9%

Row | Compound | inhibition
25 | N#CC1=C2SCN(Cc3ccccc3)CN2C(=O)CC1c1cccs1 (stereo not drawn) | 40.2%
26 | CC1CCCC2(C1)NC(=S)c1c(sc3c1CCCC3)N2 (stereo not drawn) | 74.4% (active)
27 | CCOC(=O)C(C)n1cnc2c(nnn2-c2cccc(Cl)c2)c1=O (stereo not drawn) | -9.6%
28 | CCC(C)(C)n1nnnc1C(c1ccc(O)cc1)N1CCc2ccccc2C1 (stereo not drawn) | 12.2%
29 | CC(Sc1sc(=S)sc1SC(C)C(=O)O)C(=O)O (stereo not drawn) | -15.4%
30 | Cc1ccc(C(=O)Nc2ccccc2OC(F)F)cc1 | -0.1%
31 | CCc1ccccc1NC(=O)N1CCC(NC(=O)C(Cc2ccccc2)NC(C)=O)CC1 (stereo not drawn) | -12.4%
32 | CC(=O)Oc1ccc2c(=O)c(-c3ccccc3)coc2c1 | -0.1%
33 | Cc1nc(SCC(=O)c2ccccc2)n[nH]1 | 65.9% (active)
34 | CN(C)/C=C1\C(=O)N(c2ccc([N+](=O)[O-])cc2)N=C1c1ccccc1 | 24.5%
35 | COC(=O)c1ccc2c(c1)C(C)(C)C(/C=C/c1ccc(O)cc1)=[N+]2C | 72% (active)
36 | Cc1ccc(OCC(=O)NCc2ccccc2)c([N+](=O)[O-])n1 | 20.4%
37 | Cc1sc(NC(=S)NC(=O)c2ccco2)c(C(N)=O)c1C | 50.4% (active)
38 | CC(C)C[C@H](NS(=O)(=O)c1ccc(Br)cc1)C(=O)O | 5.2%
39 | O=C(CNc1cccc2ccccc12)c1ccc([N+](=O)[O-])cc1 | 25.3%
40 | Cc1nn(-c2ccccn2)c2c1C(=O)C(Br)CC2 (stereo not drawn) | 72% (active)
41 | Cc1cc([N+](=O)[O-])nn1CC(=O)Nc1sc2c(c1C(N)=O)CCCC2 | 10.8%
42 | CCCCOc1ccc(/C=C/C(=O)NC2=Nc3ccccc3NC(C)=C2C(=O)OCC)cc1OC | 65.6% (active)
43 | Nc1cc2nc[nH]c2cc1N | 68.3% (active)
44 | CCN1C(=O)c2cccc3c(NC(=O)C(C)(C)C)ccc1c23 | 13.8%
45 | O=C(NCCO)C1CCN(S(=O)(=O)c2ccc(F)cc2)CC1 | 10.2%
46 | C[C@H]1CN=C2N(CCNC(=O)CCC3CCCCC3)[C@H](Cc3ccc(O)cc3)CN21 | 2.5%
47 | CC(C)c1ccc(C2CC(=O)N3CN(Cc4ccco4)CSC3=C2C#N)cc1 (stereo not drawn) | 52.6% (active)
48 | COc1cc2c(C#N)c(N3CCc4ccccc4C3)nc(N)c2c(N)n1 | 64.3% (active)

Row | Compound | inhibition
49 | CN1CCc2cccc3c2[C@@H]1Cc1ccc(O)c(O)c1-3 | 64.3% (active)
50 | O=C(NCc1cccs1)c1cccc(Nc2nc3ccc(Br)cc3[nH]2)c1 | 15.4%
51 | CC(C)NS(=O)(=O)c1ccc(OCC(=O)NC(C)c2ccccc2)cc1 (stereo not drawn) | 2.2%
52 | Oc1ccc(Cl)cc1C=Nc1ccc2c3c(cccc13)CC2 | 50.8% (active)
53 | COC(=O)c1ccc2nc(C)c(C)nc2c1 | -5.7%
54 | CCOC(=O)C1=C(Cc2ccc(OC)cc2)C(=O)c2ccccc2C1=O | 22.9%
55 | O=C(O)CCC(=O)Nc1ccc(Cc2ccc(NC(=O)CCC(=O)O)c(O)c2)cc1O | -9.3%
56 | O=c1oc2c(CN3CCOCC3)c(O)ccc2c2ccccc12 | 7.2%
57 | Cc1cccc(C)c1-n1cccc1/C=C1\SC(=S)N(c2cccc(C(=O)O)c2)C1=O | 1.3%
58 | COc1ccc(Cc2nnc(NC(=O)c3c(-c4ccccc4)noc3C)s2)cc1 | 12.3%
59 | Cc1ccc(S(=O)(=O)CCNC(=O)Cc2ccc(Cl)cc2)cc1 | 3.4%
60 | O=C(CCS(=O)(=O)c1ccccc1)N1CCOCC1 | -8.2%
61 | CCc1onc(C)c1C(=O)O | -13.1%
62 | COc1ccc(OC)c(C(C)NC(=O)c2ccco2)c1 (stereo not drawn) | 7%
63 | CC1(C)CC(=O)c2sc(NC(=O)c3ccc4ncsc4c3)nc2C1 | -7.8%
64 | O=S(=O)(NCCNS(=O)(=O)c1cccs1)c1cccs1 | -15.3%
65 | O=C1c2ccccc2C(=O)N1Cc1nc2ccccc2o1 | -0.5%
66 | Nc1ccccc1Oc1c(F)c(F)c(Oc2ccccc2N)c(F)c1F | 18.8%
67 | CN1C(=O)/C(=C\C=C2/CCCN2C)N(C)C1=S | 53.2% (active)
68 | Cc1cc(N2CCOCC2)nc2ccc(NC(=S)N3CCCCC3C)cc12 (stereo not drawn) | 52.4% (active)
69 | Oc1ccc2ccccc2c1C=Nc1ccc(N2CCOCC2)cc1 | 35.2%
70 | O=C(N/C(=C\c1cccnc1)C(=O)N1CCOCC1)c1ccco1 | -15.9%
71 | CCCCNS(=O)(=O)c1ccc(NC(=O)C(Sc2ccccc2)c2ccccc2)cc1 (stereo not drawn) | 23.4%
72 | CCN(CC)C(=O)c1c(NC(=O)c2ccccc2)sc(C)c1C | -0.5%

Row | Compound | inhibition
73 | O=C(CSc1nc2ccccc2c(=O)[nH]1)c1ccc(O)cc1O | -5.9%
74 | CN1/C(=N\O)c2cccc3cccc1c23 | 5.7%
75 | CCOC(=O)N1CCN(C(=O)CSc2ccc(-c3ccc(OC)cc3)nn2)CC1 | -0.8%
76 | O=C(CSc1ccc([N+](=O)[O-])cc1)Nc1cccc(S(=O)(=O)Nc2ccccc2F)c1 | 62.2% (active)
77 | CC1CCCN(C(=S)SCC(=O)c2cc(Br)cc(Br)c2O)C1 (stereo not drawn) | 66.4% (active)
78 | CCOC(=O)c1ccc(CC(=O)c2ccc(O)cc2O)o1 | -14.1%
79 | O=c1oc2ccccc2c(O)c1C=NCc1ccccn1 | 5.9%
80 | COc1ccc(/C=N/NC(=S)SC)cc1OC | 12.8%
81 | CCc1ccccc1NC(=O)c1cc(C2CC2)on1 | -4.9%
82 | CCCCCCc1nc2c(=O)[nH]c3ccccc3c2o1 | 6.6%
83 | O=[N+]([O-])c1cccc(-c2nc3ccc([N+](=O)[O-])cc3[nH]2)c1 | -13.7%
84 | O=c1/c(=C/c2ccccn2)sc2nc3ccccc3n12 | -21.7%
85 | CCSc1c(-c2ccccc2)nc2c(C)cccc2c1C(=O)O | 4.5%
86 | CC/C(C)=N\N=C\c1c(O)n(CC)c2cc(C3=NNC(=O)CC3)ccc12 | -47.5%
87 | O=c1cc(CN2CCOCC2)c2c(ccc3ccccc32)o1 | 1.2%
88 | O=C(CCc1nc2ccccc2[nH]c1=O)OCC(=O)c1ccc(Cl)cc1 | 2.3%
89 | CC1(C)CC(CCC(=O)Nc2ccc(S(N)(=O)=O)cc2)C(=O)O1 (stereo not drawn) | -3.1%
90 | CCn1cc([N+](=O)[O-])c(C(=O)Nc2ccn(Cc3ccccc3F)n2)n1 | 8.3%
91 | CCC(C)/C(C)=N/NC(=O)c1ccc(COc2ccc(Cl)c(C)c2)cc1 (stereo not drawn) | 13.9%
92 | CCn1c(N)c(C(=O)N2CCOCC2)sc1=S | 8.6%
93 | Oc1ccc2ccccc2c1C=NC1CCCCC1 | 79.8% (active)

Reference: PubChem BioAssay AID1209 (Sanford-Burnham Center for Chemical Genomics, 2008)
